From PubChem BioAssay (NCATS)
Where “and” joins values, the source holds several entries; their conditions need not be identical. Equal entries are not always repeated. Results filed as inconclusive are left out. Where a call stands in place of a potency, no number is given. The source holds several records for some structures; these can differ, active in one and inactive in another. Calls of active or inactive are those of the source. Unless noted, the call rests on the fitted dose curve; in most records, active means well fitted curve in the direction sought with a large enough effect; inconclusive means small, poorly fitted or top-dose-only effect, or another doubt; inactive means no such curve, though single readings can be large; an effect the other way counts as inactive or inconclusive.

Key:
[1] = Identifying Small Molecule Inhibitors of Pancreatic Cancer Stem Cells (SN12C, Adherent) (AID 1259358); details: viability/growth inhibition; series mostly up to 46.1 µM;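 further: cell survival measured after 48 h of compound exposure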; further: potency means the concentration at half of the fitted maximal effect
How it was run: (§1)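 After a 4 h attachment period, compounds were pinned into wells and cultures held 48 h under standard incubator conditions. Viability was then measured as CellTiter-Glo luminescence following 10 min at room temperature.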

[2] = Identifying Small Molecule Inhibitors of Pancreatic Cancer Stem Cells (SN12C, Spheroid) (AID 1259360); details: Potency: SN12C spheroid viability; series mostly up to 46.1 µM; further: potency means the concentration at half of the fitted maximal effect
From the text: Progenitor-like cancer cells, often referred to as cancer stem cells (CSC), are believed to be the drivers of therapeutic resistance and rapid recurrence. CSCs are postulated to reside in specific niches characterized by low oxygen tension, limited nutrient supply, and high redox load. Selectively targeting CSC, alone or in combination with cytotoxic agents, as a means to produce durable remissions is an appealing concept. Modeling these cells in in vitro setting is an important step in finding new therapies and/or targets. Multiple reports highlight that forcing cells in culture into 3-dimensionaly architectures (spheroids) re-establishes key progenitor-like transcriptional signatures. Pancreatic cancer is among the diseases with the most dismal outlook which is driven, largely, by recurance following front-line therapies. […] In hopes of deriving new insight into the targeting of these pancreatic CSCs we examined three established pancreatic cancer cell lines in cytotoxicity assays versus a collection of approved and investigational drugs. Importantly, we screened these lines as traditional monolayer (2D) and spheroid (3D) formats to gain an appreciation of agents with differential activity.
Multicellular tumor spheroids from Panc1, MiaPaCa-2, and the primary low-passage tissue culture line SB.06 were seeded in stem cell media (SCM) in nonadherent 6-well plates coated with hydrogel (Corning Life Sciences, Chelmsford, Mass) and pancreatic spheres generated for 14 days before screening. Cells were seeded into 1536-well solid-bottom white tissue culture treated Greiner Bio One Plates (789173-F) using a MultiDrop Combi (Thermofisher Scientific) dispenser and a small sterile cassette. One column was media alone to be used as a :"no cells" control. The plates were then covered with sterilized stainless steel gasketed lids from Kalypsys. After allowing cells to attach for 4 hours, 23 nL of test compound or control (negative control DMSO and positive control 9.2 uM Bortezomib-final) were added from a 1536-well polypropylene compound source plate to each well using a 1536 head pin tool from Kalypsys. Cells were then incubated for 48 hours at 37C, 95% relative humidity and 5% CO2. After 48 hours, plates were removed from the incubator and 3 uL of CellTiter-Glo (Promega) was added using an Aurora Flying Reagent Dispenser Bioraptor. Plates were incubated at room temperature for 10 minutes prior to reading the luminescence on the Viewlux (PerkinElmer). The relative luciferase units are used to calculate the percent activity using the activity of DMSO in the cells and no cells columns for normalization of no inhibition and full inhibition respectively.

[3] = P-glycoprotein substrates identified in KB-8-5-11 adenocarcinoma cell line, qHTS therapeutic library screen (AID 1346987); details: KB-8-5-11 (P-gp overexpressing) viability, CellTiter-Glo, 72 h; series mostly up to 44.5 µM; further: nearly all actives have a fitted effect of over 65% in size; further: potency means the concentration at half of the fitted maximal effect
How it was run: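 Steps: plate 500 KB-8-5-11 cells/well in DMEM + 10% FCS (colchicine removed); pin compounds in dose-response; incubate 72 h, 37 degree C, 5% CO2; add CellTiter-Glo, 5 min; read luminescence.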

[4] = Identifying Small Molecule Inhibitors of Pancreatic Cancer Stem Cells (Panc1, Spheroid) (AID 1259359); details: Panc1 spheroid cancer stem cell viability;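 further: potency means the concentration at half of the fitted maximal effect; compound exposure lasted 48 h before reading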
How it was run: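 Adherent (2D) versus sphere (3D) formats; spheres generated 14 d in SCM beforehand. Compound transferred by pin tool after 4 h, 48 h incubation, CellTiter-Glo endpoint.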

[5] = Identifying Small Molecule Inhibitors of Pancreatic Cancer Stem Cells (A278, Adherent) (AID 1259361); details: series mostly up to 46.1 µM;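 further: viability read after 48 h compound exposure; nearly all actives have a fitted effect of over 35% in size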
How it was run: as §1

[6] = Identifying Small Molecule Inhibitors of Pancreatic Cancer Stem Cells (Panc1, Adherent) (AID 1259362); details: Potency: viability; series mostly up to 46.1 µM; further: potency means the concentration at half of the fitted maximal effect
How it was run: as §1

[7] = P-glycoprotein substrates identified in KB-3-1 adenocarcinoma cell line, qHTS therapeutic library screen (AID 1346986); details: KB-3-1 parental cells viability, CellTiter-Glo, 72 h; series mostly up to 44.5 µM; further: nearly all actives have a fitted effect of over 60% in size;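 further: potency means the concentration at half of the fitted maximal effect; potency is for cytotoxicity meaning loss of cell viability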
How it was run: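 Resistance attributable to P-gp was assessed by comparing AC50 in KB-8-5-11 with parental KB-3-1 and by tariquidar reversal. Cells were exposed 72 h and viability read by CellTiter-Glo.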

[8] = target: Atrial natriuretic peptide receptor 2 (Homo sapiens) (UniProt P20594); test: Natriuretic polypeptide receptor (hNpr2) antagonism - Pilot subtype selectivity assay (AID 1347050; calls by dose curve); details: NPR2-expressing cells, cGMP antagonist-mode read-out; series mostly up to 38.3 µM
Atrial natriuretic peptide receptor 2 (Homo sapiens), sequence (P20594 whole entry, looked up): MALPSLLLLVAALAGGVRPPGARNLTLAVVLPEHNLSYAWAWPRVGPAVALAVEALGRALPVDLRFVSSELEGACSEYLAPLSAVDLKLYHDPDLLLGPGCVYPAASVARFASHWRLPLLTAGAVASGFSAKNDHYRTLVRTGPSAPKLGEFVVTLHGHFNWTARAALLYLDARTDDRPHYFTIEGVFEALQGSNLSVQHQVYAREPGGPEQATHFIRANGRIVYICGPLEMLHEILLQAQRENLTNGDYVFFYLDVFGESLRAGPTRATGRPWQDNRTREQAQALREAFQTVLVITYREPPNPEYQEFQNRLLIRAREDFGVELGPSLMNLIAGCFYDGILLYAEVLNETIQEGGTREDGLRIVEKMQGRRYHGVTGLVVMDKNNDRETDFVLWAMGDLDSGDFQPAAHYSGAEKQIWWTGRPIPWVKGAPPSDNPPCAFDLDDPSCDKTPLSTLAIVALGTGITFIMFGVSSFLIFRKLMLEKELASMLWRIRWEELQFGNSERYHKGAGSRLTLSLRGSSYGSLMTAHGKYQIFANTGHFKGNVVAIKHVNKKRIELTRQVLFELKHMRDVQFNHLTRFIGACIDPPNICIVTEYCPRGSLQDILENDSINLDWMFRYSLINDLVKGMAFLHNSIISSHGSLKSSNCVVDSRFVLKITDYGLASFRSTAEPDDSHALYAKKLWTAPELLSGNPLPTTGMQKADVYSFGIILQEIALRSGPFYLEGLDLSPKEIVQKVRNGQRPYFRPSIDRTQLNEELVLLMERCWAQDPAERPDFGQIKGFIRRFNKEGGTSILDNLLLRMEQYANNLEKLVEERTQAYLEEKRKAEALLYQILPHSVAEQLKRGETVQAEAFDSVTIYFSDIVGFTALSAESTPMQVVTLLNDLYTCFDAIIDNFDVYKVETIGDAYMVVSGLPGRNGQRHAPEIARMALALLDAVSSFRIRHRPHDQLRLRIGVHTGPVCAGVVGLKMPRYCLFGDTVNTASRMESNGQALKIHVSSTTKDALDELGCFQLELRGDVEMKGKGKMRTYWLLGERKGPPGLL
How it was run: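 cGMP-sensor HEK293/hNpr2 cells; 2% GloSensor reagent 2 h RT; compounds 30 min; baseline luminescence read; 1 nM hNppC agonist 20 min RT; final luminescence read by CCD camera. Antagonism = reduced post-agonist signal.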

[9] = Natriuretic polypeptide receptor (hNpr1) antagonism - Pilot counterscreen GloSensor control cell line (AID 1347045; calls by dose curve); details: HEK293 cGMP GloSensor cells, SNP-stimulated luminescence, 20 min; series mostly up to 38.3 µM
How it was run: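 Luminescence was read before and 20 min after adding 50 uM SNP, which stimulates soluble guanylyl cyclase. The HEK293 cells expressing the GloSensor cGMP sensor had been preloaded with 2% reagent for 2 h and treated with compound.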

[10] = target: Atrial natriuretic peptide receptor 1 (Homo sapiens) (UniProt P16066); test: Natriuretic polypeptide receptor (hNpr1) antagonism - Pilot screen (AID 1347049; calls by dose curve;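 further: agonist-evoked cGMP luminescence read 20 min after hNppA addition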); details: hNpr1 cells, antagonist mode cGMP read-out; series mostly up to 57.5 µM
Atrial natriuretic peptide receptor 1 (Homo sapiens), sequence (P16066 whole entry, looked up): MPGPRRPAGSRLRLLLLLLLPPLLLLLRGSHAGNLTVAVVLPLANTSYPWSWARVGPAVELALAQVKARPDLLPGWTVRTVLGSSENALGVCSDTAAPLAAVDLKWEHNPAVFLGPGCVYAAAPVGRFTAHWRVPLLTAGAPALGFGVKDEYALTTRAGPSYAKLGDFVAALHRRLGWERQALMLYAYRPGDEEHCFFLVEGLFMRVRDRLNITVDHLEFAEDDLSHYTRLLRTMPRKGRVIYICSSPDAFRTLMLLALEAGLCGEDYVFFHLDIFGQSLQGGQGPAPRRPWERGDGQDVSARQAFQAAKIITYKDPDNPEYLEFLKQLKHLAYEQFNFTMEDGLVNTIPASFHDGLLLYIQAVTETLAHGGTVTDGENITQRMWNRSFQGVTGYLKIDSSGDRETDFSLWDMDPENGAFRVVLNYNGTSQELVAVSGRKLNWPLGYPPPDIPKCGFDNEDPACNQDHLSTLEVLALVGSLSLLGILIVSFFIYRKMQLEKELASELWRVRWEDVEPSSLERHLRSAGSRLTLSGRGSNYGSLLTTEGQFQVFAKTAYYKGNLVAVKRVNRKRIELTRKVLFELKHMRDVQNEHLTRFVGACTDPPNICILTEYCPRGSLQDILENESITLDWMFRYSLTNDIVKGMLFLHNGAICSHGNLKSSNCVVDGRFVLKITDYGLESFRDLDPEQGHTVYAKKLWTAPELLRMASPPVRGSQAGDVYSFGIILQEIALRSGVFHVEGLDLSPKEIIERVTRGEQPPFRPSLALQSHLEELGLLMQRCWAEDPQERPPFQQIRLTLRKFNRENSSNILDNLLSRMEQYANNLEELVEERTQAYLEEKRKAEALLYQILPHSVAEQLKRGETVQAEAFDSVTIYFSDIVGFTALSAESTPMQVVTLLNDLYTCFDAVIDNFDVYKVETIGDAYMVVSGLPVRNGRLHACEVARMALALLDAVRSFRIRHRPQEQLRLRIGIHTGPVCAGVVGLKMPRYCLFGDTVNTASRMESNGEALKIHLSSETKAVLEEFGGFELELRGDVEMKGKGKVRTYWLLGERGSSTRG
How it was run: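 HEK293 cells co-expressing hNpr1 and the GloSensor pGS-40F cGMP luciferase sensor were preloaded with 2% GloSensor reagent for 2 h. Compounds were added for 30 min at room temperature, then cells were stimulated with 0.1 nM hNppA for 20 min before luminescence readout.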

CCOC(=O)C1=C(O)C(=O)N(Cc2ccccc2)C1
Potency [1]: inactive
Potency [2]: inactive
Potency [3]: inactive

CCN(CC)CCOc1ccc(Nc2ncc3cc(-c4c(Cl)cccc4Cl)c(=O)n(C)c3n2)cc1
Potency [1]: 662 nM (active)
Potency [4]: 1050 nM (active)
Potency [2]: 16600 nM (active)
IC50 (viability decrease) [5]: 1480 nM (active)
Potency [6]: 296 nM (active)
Potency [3]: 166 nM (active)

CN(C)C(=O)[C@H](O)[C@H](Cc1ccccc1)NC(=O)c1cc2cc(Cl)ccc2[nH]1
Potency [7]: inactive
Potency [3]: inactive

CC(C)C[C@H](NC(=O)[C@H](Cc1ccccc1)NC(=O)c1cnccn1)B(O)O
Potency [1]: 16.6 nM (active)
Potency [4]: 1.7 nM (active)
Potency [2]: 10.5 nM (active)
IC50 (viability decrease) [5]: 3.7 nM (active)
Potency [6]: 14.8 nM (active)

Nc1ncn([C@H]2C[C@H](O)[C@@H](CO)O2)c(=O)n1
Potency [7]: inactive
Potency [3]: inactive

CCCCC(CC)COC(=O)C(C#N)=C(c1ccccc1)c1ccccc1 (stereo not given)
Potency [7]: inactive

CN(c1nccc(=O)[nH]1)C1CCN(c2nc3ccccc3n2Cc2ccc(F)cc2)CC1
Potency [7]: inactive
Potency [3]: inactive

Cc1ccc(NC(=O)c2ccc(CN3CCN(C)CC3)cc2)cc1Nc1nccc(-c2cccnc2)n1
Potency [1]: inactive
Potency [2]: inactive
Potency [6]: inactive
Potency [3]: inactive

CCOc1cc(CC(=O)N[C@@H](CC(C)C)c2ccccc2N2CCCCC2)ccc1C(=O)O
Potency [7]: inactive
Potency [3]: inactive

Cc1cc2c(s1)Nc1ccccc1N=C2N1CCN(C)CC1
Potency [7]: inactive
Potency [3]: inactive

O=C(NCCO[N+](=O)[O-])c1cccnc1
Potency [7]: inactive
Potency [3]: inactive

COc1cc(Nc2c(C#N)cnc3cc(OCCCN4CCN(C)CC4)c(OC)cc23)c(Cl)cc1Cl
Potency [1]: 26400 nM (active)
IC50 (viability decrease) [5]: 23500 nM (active)
Potency [7]: 18400 nM (active)
Potency [3]: inactive

Nc1nc(Cl)nc2c1ncn2[C@H]1C[C@H](O)[C@@H](CO)O1
IC50 (viability decrease) [5]: 95.9 nM (active)
Potency [3]: inactive

CCCOc1ccc2nc(NC(=O)OC)[nH]c2c1
Potency [7]: 291 nM (active)
Potency [3]: 231 nM (active) and 651 nM (active) and 11.8 nM (active)

Nc1cccc2c1CN(C1CCC(=O)NC1=O)C2=O (stereo not given)
Potency [1]: inactive
Potency [2]: inactive
Potency [3]: inactive

CCN(CCO)CCCC(C)Nc1ccnc2cc(Cl)ccc12 (stereo not given)
Potency [1]: inactive
IC50 (viability decrease) [5]: inactive
Potency [3]: inactive

C[C@@H](N)C1CCC(C(=O)Nc2ccncc2)CC1 (stereo not given in full)
Potency [1]: inactive
Potency [2]: inactive
IC50 (viability decrease) [5]: inactive
Potency [3]: inactive
Potency [8]: inactive

Cc1cc(Cl)ccc1OCCCC(=O)NO
Potency [7]: inactive

COc1cc2c(N3CCN(C(=O)Nc4ccc(OC(C)C)cc4)CC3)ncnc2cc1OCCCN1CCCCC1
Potency [1]: inactive
Potency [2]: inactive
Potency [3]: inactive

C[C@H](Cn1cnc2c(N)ncnc21)OCP(=O)(O)O
Potency [7]: inactive
Potency [3]: inactive

Cc1cccc(-c2[nH]ncc2-c2ccc3ncccc3n2)n1
Potency [1]: inactive
IC50 (viability decrease) [5]: inactive
Potency [3]: inactive

Cc1ccc(Nc2nccc(N(C)c3ccc4c(C)n(C)nc4c3)n2)cc1S(N)(=O)=O
Potency [1]: 18700 nM (active)
Potency [2]: inactive
Potency [3]: inactive

CCOC(=O)C(C)Oc1cccc2c(=O)n(CC(=O)Nc3ccc4c(c3)OCCO4)ccc12 (stereo not given)
Potency [1]: inactive
Potency [2]: inactive
Potency [7]: inactive
Potency [3]: inactive
Potency [9]: inactive
Potency [10]: inactive
Potency [8]: inactive

COCCCOc1ccnc(CS(=O)c2nc3ccccc3[nH]2)c1C (stereo not given)
Potency [7]: inactive
Potency [3]: 3.66 µM (active) and inactive

Cc1nccn1CC1CCc2c(c3ccccc3n2C)C1=O (stereo not given)
Potency [7]: inactive
Potency [3]: inactive

Oc1ccc(OCc2ccccc2)cc1
Potency [7]: inactive
Potency [3]: inactive

Cc1cc(C2CCCCC2)n(O)c(=O)c1
Potency [7]: 6510 nM (active)
Potency [3]: 5800 nM (active)

CN(C)CCc1c[nH]c2ccc(Cn3cncn3)cc12
Potency [7]: inactive
Potency [3]: inactive

CC1=C(C(=O)O)N2C(=O)[C@@H](NC(=O)[C@H](N)C3=CCC=CC3)[C@H]2SC1
Potency [7]: inactive
Potency [3]: inactive

Cc1cccc(C#Cc2ccccc2)n1
Potency [1]: inactive
IC50 (viability decrease) [5]: inactive
Potency [3]: inactive

Cc1nc(Nc2ncc(C(=O)Nc3c(C)cccc3Cl)s2)cc(N2CCN(CCO)CC2)n1
Potency [6]: 20900 nM (active)
Potency [3]: inactive

S=c1nc[nH]c2nc[nH]c12
Potency [1]: 38200 nM (active)
IC50 (viability decrease) [5]: 1710 nM (active)
Potency [6]: 5400 nM (active)
Potency [3]: 2.59 µM (active) and 2.64 µM (active)
